# DTT redox prof = compounds producing H2O2 with reducing agent – biochemical, NIH compound library profiling, artefact control for MLSCN library redox annotation, primary screen. 200,000 tested, 0.03% active. DTT-dependent redox cycling H2O2, phenol red/HRP absorbance; 100% = 100 µM peroxide control, 0% = buffer. activation, % at 10 µM. AID 878, 2007;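 active means activation of at least 50% relative to the plate's high and low controls in the primary single-dose screen; inactive means activation below 50%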;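 further: compound incubated with DTT at 0.8 mM final as the reducing agent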
# Furin inhibitor = human furin inhibitors, primary screen, biochemical, fluorescence intensity. P09958. purified furin, fluorogenic substrate cleavage. inhibition, % at 20 µM or 30 µM. 220,000 tested, 0.061% active. AID 463115, 2010; in the data active means inhibition above about 25%
# p-CIP stab down = p/CIP-EGFP fusion destabilizers, primary screen, fluorescence, F442A cells. decrease of EGFP signal, % at 10 µM. Q05BA5. 16 h. 290,000 tested, 0.01% active. AID 1984, 2009;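 active means EGFP signal decrease of at least 30% at 10 µM or well 3 SD below plate mean, unless failing retest; inactive means the rest, including hits failing retest or dose response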
# Efa HMGR inh = inhibitors of E. faecalis class II HMGR, primary screen, biochemical, Enterococcus faecalis. purified E. faecalis HMGR, NADPH absorbance 340 nm kinetic. inhibition, % at 10 µM. 190,000 tested, 0.41% active. AID 1066, 2008;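 active means inhibition above a set limit, the median over all tested compounds plus 3 SD, cut at about 9.5% in these data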;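 further: enzyme runs in reverse so mevalonate oxidation gives rising NADPH absorbance; 0% = complete reaction with DMSO and 100% = background rate lacking mevalonate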
# TbHK1 inh = Trypanosoma brucei hexokinase 1 inhibitors, primary screen, biochemical, G6PDH-coupled NADH absorbance, MLSCN library. inhibition, % at 10 µM. recombinant TbHK1, G6PDH-coupled NADH A340. 220,000 tested, 0.11% active. hexokinase 1 [Trypanosoma brucei];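 active means inhibition of 50% or more in the single-dose primary screen; inactive means inhibition below 50%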
# p97 inhibitor = inhibitors of human p97 ATPase, primary screen, biochemical; Transitional endoplasmic reticulum ATPase (Homo sapiens), P55072; recombinant p97 ATPase, Kinase-Glo ATP luminescence, 3 h; inhibition, % at 8 µM; 220,000 tested, 0.42% active; AID 1481, 2009; in the data active means inhibition above about 15%;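 further: 0% = DMSO vehicle and 100% = wells lacking enzyme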
# Active calls of the source: *; x = no result given; ! = not confirmed by another sample. Only some compounds are listed: those with a hit (about 0.74% of all), similar ones and a draw of the others.
SMILES,DTT redox prof,Furin inhibitor,p-CIP stab down,Efa HMGR inh,TbHK1 inh,p97 inhibitor
CC(C(=O)Nc1ccc(S(=O)(=O)N2CCOCC2)cc1)N1CCN(c2ccccn2)CC1 (stereo not drawn),0,-9,-4,13*,4,2
CC(C)NC(=O)CSc1nc2ccccc2n1CC(=O)N(C(C)C)C(C)C,0,-34,5,23*,1,2
COc1cc(/C=N/c2oc(-c3ccccc3)cc2C#N)ccc1O,1,-11,0,10*,-17,-1
O=c1c(OC2OC(CO)C(O)C(O)C2O)c(-c2ccc(O)c(O)c2)oc2cc(O)cc(O)c12 (stereo not drawn),0,-10,0,16*,-19,6
CC1(C)CC(N2CCCC2)=CC(=[N+]2CCCCCC2)C1,0,-11,4,-1,-37,0
Cc1cccc(Cn2nc(-n3cccc3)c3c(C)cc(C)nc32)c1,-1,-15,3,-11,-1,-2
O=C(CNC(=S)N(Cc1ccccc1F)C1CCCCC1)NCCCN1CCOCC1,0,-31,3,13*,0,-2
COc1ccc(COc2ccc3ccc(=O)oc3c2)cc1,x,x,-7,x,x,x
O=C(CCN1C(=O)/C(=C/c2cccs2)SC1=S)Nc1ccccn1,0,-12,16,-4,2,3
Cc1cccc(S(=O)(=O)C(C#N)c2nc3ccccc3nc2N2CCCC2)c1 (stereo not drawn),-1,-9,-5,-3,-7,20*
O=C(Nc1ccccc1Cl)Nc1ccnn1C1CCN(C(=O)CCN2CCCO2)CC1,x,x,7,x,x,x
COc1ccc(N=CC2=C(O)CC(C)(C)CC2=O)cc1,3,34*,-10,-1,-31,1
O=C(CCCN1C(=O)c2ccccc2C1=O)Nc1sc2c(c1C(=O)NCc1ccco1)CCC2,-3,-22,-7,2,-7,4
O=C1c2ccccc2C(=O)C1c1ccc2ccccc2n1,-2,-2,33,15*,-6,0
CC(=O)Nc1ccc2c(c1)OCO2,0,-32,5,0,0,7
O=C(O)C1Nc2c(Cl)cc(Cl)cc2C2C=CCC12 (stereo not drawn),x,x,-8,x,x,x
Cc1ccc(S(=O)(=O)c2nc(S(C)(=O)=O)sc2NCC2CCCO2)cc1 (stereo not drawn),0,-17,1,-5,-12,-2
COc1cc2c(cc1OC)CC(C(=O)NCc1ccccc1)NC2 (stereo not drawn),x,x,-6,x,x,x
O=C(COC(=O)c1ccc[nH]c1=O)NCC1CCCO1 (stereo not drawn),1,30*,-9,-6,1,4
Cc1cc(C)nc(/N=c2/ssnc2Cl)c1,2,-30,-22,12*,18,8
O=C(Nc1ccccc1N1CCOCC1)c1cccnc1,0,-26,3,10*,0,2
COc1ccc(OC)c(CC(NC(C)=O)C(=O)NC2CCN(c3cc(C)nc4ncnn34)CC2)c1 (stereo not drawn),3,-26,-5,9.7*,2,7
CCCn1c(=S)[nH]c2ccccc2c1=O,0,-30,-4,15*,-2,-3
Cc1cccc(C)c1NC(=O)CSc1nnc([C@H](C)NC(=O)OC(C)(C)C)o1,0,-30,-5,2,-1,-5
O=C(N/N=C/c1ccc[nH]1)c1ccc(O)cc1,0,-7,-10,1,-72,6
SMILES,DTT redox prof,Furin inhibitor,p-CIP stab down,Efa HMGR inh,TbHK1 inh,p97 inhibitor
CC1(C)Cc2c(cnn2-c2ccccc2)C(NC(=O)c2ccc[n+]([O-])c2)C1 (stereo not drawn),x,x,-22,x,x,x
O=C(Nc1cccc(NC(=O)C2CCCO2)c1)c1ccco1 (stereo not drawn),0,-1,-3,0,24,2
COc1ccccc1C(=O)NC(C)C(c1cccs1)N1CCOCC1 (stereo not drawn),2,31*,6,-6,4,1
O=C(CNC(=O)c1ccc(S(=O)(=O)N2CCCC2)cc1)N/N=C/c1ccc(Cl)cc1,0,-21,-5,16*,34,1
CCN(Cc1ccncc1)C(=O)CCc1nnc(CCC2CCCCC2)o1,-1,-21,2,12*,-5,4
CCCCN1C(=O)Nc2ccccc2S1(=O)=O,0,-33,0,2,1,2
COc1ccc(-c2cc(C(=O)Nc3ccc(C(N)=O)cc3)c3ccccc3n2)cc1,x,x,10,x,x,x
CCN(CC)S(=O)(=O)c1ccc(S(=O)(=O)N2CCCC2)cc1,1,-32,-5,9.9*,1,4
Cc1cc(C)cc(OCC(=O)N/N=C/c2ccco2)c1,0,3,5,-7,3,-2
O=C(CN1C(=O)C2C3C=CC(C3)C2C1=O)NCc1ccc2c(c1)OCO2 (stereo not drawn),2,27*,-2,-7,3,4
CCOc1ccc(N2C(=O)CC(NC3CCCCNC3=O)C2=O)cc1 (stereo not drawn),1,-21,-6,1,-1,4
COc1ccc(-c2ccc(SCC(=O)c3ccccc3)nn2)cc1OC,1,-19,-16,11*,-8,-2
Cc1ccc(S(=O)(=O)NCCC(=O)Nc2cc(S(=O)(=O)N(C)C)ccc2C)cc1C,x,x,-4,x,x,x
CCOC(=O)c1c(C)c(C(=O)NCc2ccccn2)c(C)n1C,-2,-18,0,-5,-1,-6
O=C(CN1C(=O)C2CC=CCC2C1=O)NCc1ccc2c(c1)OCO2 (stereo not drawn),1,-1,-5,-1,8,-8
O=C(c1cc(N2CCOCC2)c(F)cc1[N+](=O)[O-])N1CCOCC1,x,x,-3,x,x,x
Cc1ccc(Cl)cc1NC(=O)COC(=O)C12CC3CC(CC(C3)C1)C2,0,-9,-37,14*!,-6,-8
COc1ccc(F)cc1S(=O)(=O)Nc1ccncc1,x,x,2,x,x,x
CCC(Sc1nc(C)cc(=O)[nH]1)C(=O)Nc1ccc(Cl)cn1 (stereo not drawn),-1,-27,-9,1,-5,15*
COc1ccc(N2C(=O)C(CN3CCCCC3)C2c2ccccc2)cc1 (stereo not drawn),0,-22,11,15*,7,2
CCc1ccc(NC(=O)Cn2nnc(C(=O)NCc3ccco3)c2N)cc1,x,x,4,x,x,x
NS(=O)(=O)c1ccc(NC(=O)COC(=O)C2CC(=O)N(Cc3ccccc3)C2)cc1 (stereo not drawn),0,-23,5,11*,3,1
COc1ccc(C(=O)N2CCCC(CCC(=O)NCc3ccccc3F)C2)c(OC)n1 (stereo not drawn),x,x,-7,x,x,x
COc1ccc2ccc(=O)oc2c1,0,-43,0,15*,-12,6
Cc1cccc(NC2=C/C(=N/S(=O)(=O)c3cccs3)c3ccccc3C2=O)c1,6,-20,-17,1,-5,1
